The list is not random: actives were taken first. Their share in the collection is about 19%.
TDP1 cell CPT – DT40-hTDP1 cell growth loss with CPT | chicken DT40 Tdp1-/-;hTDP1 cells + 20 nM CPT, ATP luminescence, 48 h | Potency, µM (titrated, usually from 46.2 µM), without a hit: at the highest dose activity change, negative = growth inhibition, actives largely listed as inhibitors | 420,000 tested, 12% active; note: potency is the fitted concentration of half-maximal effect; % is set by controls: 0 for no effect and ±100 for the full control effect; nearly all actives have a fitted effect of over 55% in size
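Chicken DT40 Tdp1-/- cells complemented with human TDP1, 400 cells/well, exposed to compounds plus 20 nM camptothecin for at least 48 h at 37 C; viability read as ATP content by CellTiter-Glo luminescence.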
IL-1B inflam inh – inhibitors of inflammasome signaling (IL-1 beta secretion); activity change, % at 57.5 µM; THP-1 LPS/ATP IL-1B secretion, AlphaLISA, 16 h; active compounds read low; 360,000 tested, 4.7% active; AID 743279; in the data active = activity change below about -50%; inconclusive = mostly about -30% to -49%; note: % is set by controls: 0 for no effect and ±100 for the full control effect
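Secreted IL-1B measured by AlphaLISA bead assay after 16 h compound exposure of THP-1 cells; compounds (final up to 57.5 uM) added 1 h before LPS (250 ng/mL) and ATP (1.25 mM) stimulation; lower signal means less secretion.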
BCR signal inh – chronic active BCR signaling inhibition; ABC-DLBCL IkBa-CBG/CBR reporter, luminescence ratio, 4 h; Potency, µM (series often up to 46.1 µM), without a hit: at the highest dose activity change, negative = inhibition, most hits filed as inhibitors; 340,000 tested, 0.05% active; AID 493014; active = well fitted inhibition curve with a large enough effect in the signal ratio, with a control signal flat, not every such curve was filed as active; inconclusive = small, poorly fitted or top-dose-only effect, or effect the other way, or a change in a side signal; the % refers to the signal ratio;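 note: potency is the fitted concentration of half-maximal effect; plate controls were basal doxycycline-induced cells for no effect and cells given 10 µM MG132 for full effect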
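Doxycycline induced both beetle luciferases in TMD8 lymphoma cells; IKK-driven degradation limits the IkappaBalpha-fused green signal, while red luminescence normalises for cell number and nonspecific effects. Compounds tested up to 46 uM, 4 hrs.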
MCF10A rereplic – inducers of DNA re-replication in MCF 10A breast cells. Potency, µM (highest dose often 46.1 µM), inactives show top-dose activity, positive = re-replication, actives largely listed as activators. MCF 10A DNA re-replication, Hoechst nuclear intensity, 48 h. 350,000 tested, 2.9% active; note: potency is the fitted concentration of half-maximal effect; % of control where 0% means no effect; nearly all actives have a fitted effect of over 50% in size
DT40 TDP1 no CPT – qHTS for Inhibitors of human tyrosyl-DNA phosphodiesterase 1 (TDP1): qHTS in cells in absence of CPT. DT40 Tdp1-/- hTDP1 cells, no CPT, ATP luminescence, 48 h. Potency, µM (doses to about 46.2 µM), inactives show at the top dose activity change, negative = growth inhibition, most hits filed as inhibitors. 420,000 tested, 15% active. AID 686978, 2013; note: potency is the fitted concentration of half-maximal effect; % is set by controls: 0 for no effect and ±100 for the full control effect; nearly all actives have a fitted effect of over 55% in size
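Camptothecin absent (DMSO only). Human TDP1-complemented DT40 knockout cells, 400 cells/well, 37 °C for minimum 48 hr; ATP measured via CellTiter-Glo, 30 min dark incubation, luminescence.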
SW480 rereplic – DNA re-replication induction in SW480 cells. SW480 DNA re-replication, Hoechst DNA content imaging, 48 h. Potency, µM (doses to about 46.1 µM), for inactives: at the top dose re-replication activation, hits mostly activators. 340,000 tested, 1.8% active; note: potency is the fitted concentration of half-maximal effect; % of control where 0% means no effect; nearly all actives have a fitted effect of over 55% in size
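Cells (250 per well) received 23 nL compound or DMSO by pin tool and were kept 48 hr at 37 C, 5% CO2. Nuclei were then stained with Hoechst for 40 min and scanned for DNA content.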
* marks the source's active call; other numbers are inactive results; ? = inconclusive; / = not tested or not shown. Unless noted, calls come from the whole dose curve; as a rule, active = well fitted curve in the direction sought with a large enough effect; inconclusive = small, poorly fitted or top-dose-only effect, or another doubt; inactive = no such curve, though single readings can be large; an effect the other way counts as inactive or inconclusive.

SMILES | TDP1 cell CPT | IL-1B inflam inh | BCR signal inh | MCF10A rereplic | DT40 TDP1 no CPT | SW480 rereplic
CC(=O)Nc1ccc(Nc2nc(C)c([N+](=O)[O-])c(Nc3ccc(NC(C)=O)cc3)n2)cc1 | ? | -5 | ? | 20% | 6.5µM* | -4%
CC1Nc2ncnc(N3CCN(c4ccccc4)CC3)c2N(Cc2ccc(Cl)cc2)C1=O (stereo not drawn) | ? | ? | 0% | 10% | 18µM* | 3%
CN(C)S(=O)(=O)c1cccc(NC(=O)CSc2nc3c(cc2C#N)C(=O)CC(C)(C)C3)c1 | 9.2µM* | -58* | ? | 15µM* | 7.3µM* | 16µM*
Cn1c(-c2ccc(F)c(F)c2)cc2onc(-c3ccccc3)c2c1=O | 16µM* | 0 | ? | ? | 23µM* | -10%
Cc1cc(N2CCN(c3ccccc3)CC2)nc(N)n1 | -17% | -14 | -21% | 15% | -19% | -5%
Cc1ccc(S(=O)(=O)N2CCC3(CC2)OCCN3S(=O)(=O)c2c(C)cc(C)cc2C)cc1 | 26µM* | 28 | -11% | ? | 16µM* | -48%
Cc1cc(NC(=O)COc2coc(CN3CCN(c4ccc(F)cc4)CC3)cc2=O)no1 | -24% | 5 | 10% | 2% | 0% | -4%
Cc1ccc(NC(=O)COC(=O)C2(C)CC2(Cl)Cl)cc1S(=O)(=O)N1CCOCC1 (stereo not drawn) | 21µM* | 4 | 0% | 2% | 23µM* | -2%
Cc1ccccc1COc1cccn2c(N(C)C(=O)CCC3CCCC3)c(C)nc12 | ? | -57* | / | / | 23µM* | /
C=CC[C@H](CC(=O)NCCO)C(=O)NC[C@@H](OC(=O)[C@H](CC=C)CC(=O)OC(C)(C)C)c1ccccc1 | 6% | 0 | -1% | -4% | ? | 4%
O=[N+]([O-])c1cc2ccccc2c(O)c1O | 23µM* | 11 | / | / | ? | /
COc1ccccc1N1CCN(c2c3c(nc4nncn24)CCC3)CC1 | -1% | / | / | / | 4% | /
CC(C)C(=O)NCCc1nc2ccccc2n1CCc1ccccc1 | ? | -63* | 5% | 2% | 21µM* | -3%
Cn1c(=O)c2c(nc(/C=C/c3cccc(Cl)c3)n2C)n(C)c1=O | 0% | 7 | / | -7% | -2% | 6%
COc1ccccc1CNC(=O)CCCc1nnc2n(C)c(=O)c3sccc3n12 | -5% | -21 | 7% | -2% | ? | -11%
COC(=O)C1=C(Nc2ccc(C)cc2)C=C(C)C(C(=O)OC)C1c1ccc(OC)cc1 (stereo not drawn) | 16µM* | -5 | -8% | ? | 26µM* | 15µM*
CCOc1ccc(NC(=O)CN2C(=O)C(c3ccccc3)=NC23CCC(C)CC3)cc1 (stereo not drawn) | 16µM* | / | / | / | 16µM* | /
N#Cc1c(-c2ccccc2)nc(SCC(=O)Nc2ccc(OC(F)(F)Cl)cc2)[nH]c1=O | ? | -15 | 5% | 6% | -11% | -12%
CCCCNC(=O)COC(=O)CCC(=O)c1ccc(Cl)cc1 | -5% | 22 | 2% | 0% | -1% | 2%
COc1ncnc2c1oc1ccccc12 | -4% | 15 | 29% | 9% | -28% | 12%
C=C(Br)Cn1c(CC(C)C)nc2ccccc21 | 12µM* | 0 | 3% | 20% | 9.2µM* | 0%
N#Cc1nc(N2CCCCC2)nc(N2CCOCC2)n1 | 13µM* | -55* | ? | 17% | 16µM* | 1%
COc1ccc(C)cc1S(=O)(=O)Nc1ccc(-n2c(C)nc3ccccc3c2=O)cc1 | ? | -8 | -4% | 7% | ? | 89%
Cn1c(N)c(NC(=S)NC2CCCCC2)c(=O)n(C)c1=O | 1% | -2 | / | -4% | -12% | -6%
Nc1ccc(-c2nc3ccc([N+](=O)[O-])cc3[nH]2)cc1 | ? | -80* | 11% | -7% | ? | -2%

Screens as filed in PubChem BioAssay.
